# Experimental data taken from PubChem BioAssay AID1159580 (chemical genetic matrix, 2015).
# About 2,000 (36%) of roughly 5,500 compounds were called active. Inconclusive results (about 18%) are left out. Some of the results follow. Unmarked numbers belong to inactive results. Rule as the data show it: active = normalized growth mostly below about 0.91 (no sharp cut-off); inconclusive = no clear call, values can overlap the other calls; inactive = mostly above about 0.92.
# Experiment: chemical genetic growth profiling, strain panel (AID 1159580);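 also: tested at 20 µM; growth read once vehicle control cultures reached saturation at 30 °C; 1 = growth at the plate median or of vehicle wells; lower values mean less growth of the strain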
# Settings: growth OD
# [1] = S. cerevisiae deletion strains, locus YCL061C, strain MRC1, stronger effect = lower value
structure (smiles),measurement,setting,value
O=C1c2ccccc2-c2cccc3cccc1c23,normalized growth,"S. cerevisiae deletion strains, locus YAL021C, strain ccr4, stronger effect = lower value",0.946
same,normalized growth,"S. cerevisiae deletion strains, locus YAL026C, strain drs2, stronger effect = lower value",0.896 (active)
same,normalized growth,"S. cerevisiae deletion strains, locus YAL030W, strain snc1, stronger effect = lower value",0.954
same,normalized growth,"S. cerevisiae deletion strains, locus YBL061C, strain skt5, stronger effect = lower value",0.88 (active)
same,normalized growth,"S. cerevisiae deletion strains, locus YBR009C, strain hhf1, stronger effect = lower value",0.849 (active)
same,normalized growth,"S. cerevisiae deletion strains, locus YBR023C, strain chs3, stronger effect = lower value",0.855 (active)
same,normalized growth,"S. cerevisiae deletion strains, locus YBR171W, strain sec66, stronger effect = lower value",0.964
same,normalized growth,"S. cerevisiae deletion strains, locus YBR231C, strain swc5, stronger effect = lower value",0.78 (active)
same,normalized growth,"S. cerevisiae deletion strains, locus YBR279W, strain paf1, stronger effect = lower value",0.884 (active)
same,normalized growth,"S. cerevisiae deletion strains, locus YCL011C, strain gbp2, stronger effect = lower value",0.874 (active)
same,normalized growth,"S. cerevisiae deletion strains, locus YCL016C, strain dcc1, stronger effect = lower value",0.823 (active)
same,normalized growth,[1],0.867 (active)
same,normalized growth,"S. cerevisiae deletion strains, locus YCL069W, strain vba3, stronger effect = lower value",0.924 (active)
same,normalized growth,"S. cerevisiae deletion strains, locus YCR088W, strain abp1, stronger effect = lower value",1.01
same,normalized growth,"S. cerevisiae deletion strains, locus YDL005C, strain med2, stronger effect = lower value",0.961
same,normalized growth,"S. cerevisiae deletion strains, locus YDL040C, strain nat1, stronger effect = lower value",0.974
same,normalized growth,"S. cerevisiae deletion strains, locus YDR001C, strain nth1, stronger effect = lower value",0.988
same,normalized growth,"S. cerevisiae deletion strains, locus YDR069C, strain doa4, stronger effect = lower value",0.905
same,normalized growth,"S. cerevisiae deletion strains, locus YDR137W, strain rgp1, stronger effect = lower value",0.756 (active)
same,normalized growth,"S. cerevisiae deletion strains, locus YDR159W, strain sac3, stronger effect = lower value",0.881
same,normalized growth,"S. cerevisiae deletion strains, locus YDR195W, strain ref2",1.44 [resistant] (active)
same,normalized growth,"S. cerevisiae deletion strains, locus YDR297W, strain sur2, stronger effect = lower value",0.965
same,normalized growth,"S. cerevisiae deletion strains, locus YDR334W, strain swr1, stronger effect = lower value",0.923
same,normalized growth,"S. cerevisiae deletion strains, locus YDR335W, strain msn5, stronger effect = lower value",0.952
same,normalized growth,"S. cerevisiae deletion strains, locus YDR392W, strain spt3, stronger effect = lower value",0.483 (active)
same,normalized growth,"S. cerevisiae deletion strains, locus YEL003W, strain gim4, stronger effect = lower value",0.967
same,normalized growth,"S. cerevisiae deletion strains, locus YEL037C, strain rad23, stronger effect = lower value",0.945
same,normalized growth,"S. cerevisiae deletion strains, locus YEL061C, strain CIN8 (second series), stronger effect = lower value",0.953
same,normalized growth,"S. cerevisiae deletion strains, locus YER015W, strain faa2, stronger effect = lower value",0.939
same,normalized growth,"S. cerevisiae deletion strains, locus YER016W, strain bim1, stronger effect = lower value",0.977
same,normalized growth,"S. cerevisiae deletion strains, locus YER111C, strain swi4, stronger effect = lower value",0.968
same,normalized growth,"S. cerevisiae deletion strains, locus YER155C, strain BEM2 (second series), stronger effect = lower value",0.716 (active)
same,normalized growth,"S. cerevisiae deletion strains, locus YFR010W, strain ubp6, stronger effect = lower value",0.833 (active)
same,normalized growth,"S. cerevisiae deletion strains, locus YGL167C, strain pmr1, stronger effect = lower value",0.97
same,normalized growth,"S. cerevisiae deletion strains, locus YGL173C, strain kem1, stronger effect = lower value",0.853 (active)
same,normalized growth,"S. cerevisiae deletion strains, locus YGL227W, strain vid30, stronger effect = lower value",0.99
same,normalized growth,"S. cerevisiae deletion strains, locus YGL240W, strain doc1, stronger effect = lower value",0.868 (active)
same,normalized growth,"S. cerevisiae deletion strains, locus YGL253W, strain hxk2, stronger effect = lower value",0.822 (active)
same,normalized growth,"S. cerevisiae deletion strains, locus YHR013C, strain ard1, stronger effect = lower value",0.737 (active)
same,normalized growth,"S. cerevisiae deletion strains, locus YHR027C, strain rpn1, stronger effect = lower value",0.956
same,normalized growth,"S. cerevisiae deletion strains, locus YHR142W, strain chs7, stronger effect = lower value",0.62 (active)
same,normalized growth,"S. cerevisiae deletion strains, locus YJL092W, strain hpr5, stronger effect = lower value",0.899 (active)
same,normalized growth,"S. cerevisiae deletion strains, locus YJL095W, strain BCK1 (second series), stronger effect = lower value",0.854 (active)
same,normalized growth,"S. cerevisiae deletion strains, locus YJL115W, strain asf1, stronger effect = lower value",0.91
same,normalized growth,"S. cerevisiae deletion strains, locus YJL129C, strain trk1, stronger effect = lower value",1.02
same,normalized growth,"S. cerevisiae deletion strains, locus YJL154C, strain vps35, stronger effect = lower value",0.988
same,normalized growth,"S. cerevisiae deletion strains, locus YJL164C, strain tpk1, stronger effect = lower value",0.868 (active)
same,normalized growth,"S. cerevisiae deletion strains, locus YJL166W, strain qcr8, stronger effect = lower value",0.841 (active)
same,normalized growth,"S. cerevisiae deletion strains, locus YKL160W, strain elf1, stronger effect = lower value",0.829 (active)
same,normalized growth,"S. cerevisiae deletion strains, locus YKR026C, strain gcn3, stronger effect = lower value",0.965
same,normalized growth,"S. cerevisiae deletion strains, locus YKR091W, strain srl3, stronger effect = lower value",0.977
same,normalized growth,"S. cerevisiae deletion strains, locus YLL001W, strain dnm1, stronger effect = lower value",0.89 (active)
same,normalized growth,"S. cerevisiae deletion strains, locus YLL026W, stronger effect = lower value",0.932
same,normalized growth,"S. cerevisiae deletion strains, locus YLL041C, strain sdh2, stronger effect = lower value",0.994
same,normalized growth,"S. cerevisiae deletion strains, locus YLR027C, strain aat2, stronger effect = lower value",0.875 (active)
same,normalized growth,"S. cerevisiae deletion strains, locus YLR221C, strain rsa3, stronger effect = lower value",0.875 (active)
same,normalized growth,"S. cerevisiae deletion strains, locus YLR258W, strain gsy2, stronger effect = lower value",0.9 (active)
same,normalized growth,"S. cerevisiae deletion strains, locus YLR262C, strain YPT6 (second series), stronger effect = lower value",0.747 (active)
same,normalized growth,"S. cerevisiae deletion strains, locus YLR320W, strain mms22, stronger effect = lower value",0.714 (active)
same,normalized growth,"S. cerevisiae deletion strains, locus YLR342W, strain FKS1, stronger effect = lower value",0.966
same,normalized growth,"S. cerevisiae deletion strains, locus YLR357W, strain rsc2, stronger effect = lower value",0.985
same,normalized growth,"S. cerevisiae deletion strains, locus YLR370C, strain arc18, stronger effect = lower value",0.931
same,normalized growth,"S. cerevisiae deletion strains, locus YLR384C, strain iki3, stronger effect = lower value",0.978
same,normalized growth,"S. cerevisiae deletion strains, locus YML120C, strain ndi1, stronger effect = lower value",0.949
same,normalized growth,"S. cerevisiae deletion strains, locus YMR058W, strain fet3, stronger effect = lower value",0.746 (active)
same,normalized growth,"S. cerevisiae deletion strains, locus YMR125W, strain sto1, stronger effect = lower value",0.9
same,normalized growth,"S. cerevisiae deletion strains, locus YMR129W, stronger effect = lower value",0.973
same,normalized growth,"S. cerevisiae deletion strains, locus YMR205C, strain PFK2, stronger effect = lower value",0.935
same,normalized growth,"S. cerevisiae deletion strains, locus YMR231W, strain pep5, stronger effect = lower value",0.954
same,normalized growth,"S. cerevisiae deletion strains, locus YNL071W, strain lat1, stronger effect = lower value",0.685 (active)
same,normalized growth,"S. cerevisiae deletion strains, locus YNL209W, strain ssb2, stronger effect = lower value",0.928
same,normalized growth,"S. cerevisiae deletion strains, locus YNL248C, strain rpa49, stronger effect = lower value",0.677 (active)
same,normalized growth,"S. cerevisiae deletion strains, locus YNL322C, strain KRE1 (second series), stronger effect = lower value",0.966
same,normalized growth,"S. cerevisiae deletion strains, locus YNR049C, strain mso1, stronger effect = lower value",0.986
same,normalized growth,"S. cerevisiae deletion strains, locus YOR001W, strain rrp6, stronger effect = lower value",0.911
same,normalized growth,"S. cerevisiae deletion strains, locus YOR070C, strain gyp1, stronger effect = lower value",0.904 (active)
same,normalized growth,"S. cerevisiae deletion strains, locus YOR080W, strain dia2, stronger effect = lower value",0.981
same,normalized growth,"S. cerevisiae deletion strains, locus YOR083W, strain WHI5, stronger effect = lower value",0.786 (active)
same,normalized growth,"S. cerevisiae deletion strains, locus YOR106W, strain vam3, stronger effect = lower value",0.693 (active)
same,normalized growth,"S. cerevisiae deletion strains, locus YOR265W, strain rbl2, stronger effect = lower value",0.967
same,normalized growth,"S. cerevisiae deletion strains, locus YOR270C, strain vph1, stronger effect = lower value",0.341 (active)
same,normalized growth,"S. cerevisiae deletion strains, locus YOR290C, strain snf2, stronger effect = lower value",0.856 (active)
same,normalized growth,"S. cerevisiae deletion strains, locus YPL051W, strain arl3, stronger effect = lower value",0.739 (active)
same,normalized growth,"S. cerevisiae deletion strains, locus YPL078C, strain atp4, stronger effect = lower value",0.787 (active)
same,normalized growth,"S. cerevisiae deletion strains, locus YPL106C, strain sse1, stronger effect = lower value",0.74 (active)
same,normalized growth,"S. cerevisiae deletion strains, locus YPL240C, strain hsp82, stronger effect = lower value",0.979
c1ccc2c(c1)-c1cccc3cccc-2c13,normalized growth,"S. cerevisiae deletion strains, locus YAL013W, strain DEP1, stronger effect = lower value",0.897 (active)
same,normalized growth,"S. cerevisiae deletion strains, locus YBR229C, strain ROT2, stronger effect = lower value",0.873 (active)
same,normalized growth,[1],0.876 (active)
same,normalized growth,"S. cerevisiae deletion strains, locus YDL101C, strain DUN1, stronger effect = lower value",0.929
same,normalized growth,"S. cerevisiae deletion strains, locus YDL134C, strain PPH21, stronger effect = lower value",0.873 (active)
same,normalized growth,"S. cerevisiae deletion strains, locus YDR150W, strain NUM1, stronger effect = lower value",0.911
same,normalized growth,"S. cerevisiae deletion strains, locus YEL061C, strain CIN8, stronger effect = lower value",0.787 (active)
same,normalized growth,"S. cerevisiae deletion strains, locus YGR078C, strain PAC10, stronger effect = lower value",0.855 (active)
same,normalized growth,"S. cerevisiae deletion strains, locus YHR030C, strain SLT2, stronger effect = lower value",0.34 (active)
same,normalized growth,"S. cerevisiae deletion strains, locus YHR087W, strain rtc3, stronger effect = lower value",0.826 (active)
same,normalized growth,"S. cerevisiae deletion strains, locus YJL187C, strain SWE1, stronger effect = lower value",0.939
same,normalized growth,"S. cerevisiae deletion strains, locus YJR043C, strain POL32, stronger effect = lower value",0.929
same,normalized growth,"S. cerevisiae deletion strains, locus YJR075W, strain HOC1, stronger effect = lower value",0.771 (active)
same,normalized growth,"S. cerevisiae deletion strains, locus YKL190W, strain CNB1, stronger effect = lower value",0.767 (active)
same,normalized growth,"S. cerevisiae deletion strains, locus YLR039C, strain RIC1, stronger effect = lower value",0.363 (active)
same,normalized growth,"S. cerevisiae deletion strains, locus YLR058C, strain SHM2 (second series), stronger effect = lower value",0.923 (active)
same,normalized growth,"S. cerevisiae deletion strains, locus YLR085C, strain ARP6, stronger effect = lower value",0.318 (active)
same,normalized growth,"S. cerevisiae deletion strains, locus YLR262C, strain YPT6, stronger effect = lower value",0.313 (active)
same,normalized growth,"S. cerevisiae deletion strains, locus YML094W, strain GIM5, stronger effect = lower value",0.757 (active)
same,normalized growth,"S. cerevisiae deletion strains, locus YMR219W, strain ESC1, stronger effect = lower value",0.949
same,normalized growth,"S. cerevisiae deletion strains, locus YMR263W, strain SAP30, stronger effect = lower value",0.916
same,normalized growth,"S. cerevisiae deletion strains, locus YMR307W, strain GAS1, stronger effect = lower value",0.428 (active)
same,normalized growth,"S. cerevisiae deletion strains, locus YNL153C, strain GIM3, stronger effect = lower value",0.906 (active)
same,normalized growth,"S. cerevisiae deletion strains, locus YNL298W, strain CLA4 (second series), stronger effect = lower value",0.694 (active)
same,normalized growth,"S. cerevisiae deletion strains, locus YNL322C, strain KRE1, stronger effect = lower value",0.932 (active)
same,normalized growth,"S. cerevisiae deletion strains, locus YNR030W, strain Alg12, stronger effect = lower value",0.721 (active)
same,normalized growth,"S. cerevisiae deletion strains, locus YOL006C, strain TOP1, stronger effect = lower value",0.764
same,normalized growth,"S. cerevisiae deletion strains, locus YPL055C, strain LGE1, stronger effect = lower value",0.666 (active)
same,normalized growth,"S. cerevisiae deletion strains, locus YPL241C, strain CIN2, stronger effect = lower value",0.648 (active)
same,normalized growth,"S. cerevisiae deletion strains, locus YPR135W, strain CTF4, stronger effect = lower value",0.483 (active)
same,normalized growth,"S. cerevisiae strains, strain wild type, stronger effect = lower value",0.863 (active)
